Screens from PubChem.
Only some compounds are listed: those with a hit (about 15% of all), similar ones and a draw of the others.
TDP1 cell CPT: DT40-hTDP1 cell growth loss with CPT; 420,000 compounds, 12% hits; chicken DT40 Tdp1-/-;hTDP1 cells + 20 nM CPT, ATP luminescence, 48 h; Potency, µM (doses to about 46.2 µM), for the others: at the top dose activity change, negative = growth inhibition, most hits filed as inhibitors; also: nearly all actives have a fitted effect of over 55% in size
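Chicken DT40 Tdp1-/- cells complemented with human TDP1, 400 cells/well, exposed to compounds plus 20 nM camptothecin for at least 48 h at 37 C; viability read as ATP content by CellTiter-Glo luminescence.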
TDP1 cell noCPT: qHTS for Inhibitors of human tyrosyl-DNA phosphodiesterase 1 (TDP1): qHTS in cells in absence of CPT; Potency, µM (highest dose often 46.2 µM), inactives show at the highest dose activity change, negative = growth inhibition, usual class: inhibitors; AID 686978, 2013; DT40 Tdp1-/- hTDP1 cells, no CPT, ATP luminescence, 48 h; 420,000 compounds, 15% hits; also: nearly all actives have a fitted effect of over 55% in size
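Camptothecin absent (DMSO only). Human TDP1-complemented DT40 knockout cells, 400 cells/well, 37 °C for minimum 48 hr; ATP measured via CellTiter-Glo, 30 min dark incubation, luminescence.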
RORg inh: blocks mouse ROR gamma transcriptional activity | P51450 | Drosophila S2 Gal4-RORgamma UAS-luciferase reporter, 20 h | Potency, µM (highest dose often 53.6 µM), for the others: top-dose activity change, negative = inhibition, most hits filed as inhibitors | 310,000 compounds, 5.4% hits | AID 2551; also: nearly all actives have a fitted effect of over 60% in size
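Using a luciferase readout, inhibitors were identified by reduced reporter activity in Drosophila cells coexpressing a copper-inducible Gal4–ROR gamma fusion and UAS-driven Photinus luciferase, incubated 20 hr after 700 uM copper sulfate.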
12-LOX inh: ALOX12 (human) lipoxygenase inhibition. purified 12hLO, xylenol orange hydroperoxide absorbance. Potency, µM (series often up to 108 µM), for the others: at the highest dose activity change, negative = inhibition, usual class: inhibitors. 580,000 compounds, 1.1% hits. P18054
Target sequence (P18054 whole entry, looked up): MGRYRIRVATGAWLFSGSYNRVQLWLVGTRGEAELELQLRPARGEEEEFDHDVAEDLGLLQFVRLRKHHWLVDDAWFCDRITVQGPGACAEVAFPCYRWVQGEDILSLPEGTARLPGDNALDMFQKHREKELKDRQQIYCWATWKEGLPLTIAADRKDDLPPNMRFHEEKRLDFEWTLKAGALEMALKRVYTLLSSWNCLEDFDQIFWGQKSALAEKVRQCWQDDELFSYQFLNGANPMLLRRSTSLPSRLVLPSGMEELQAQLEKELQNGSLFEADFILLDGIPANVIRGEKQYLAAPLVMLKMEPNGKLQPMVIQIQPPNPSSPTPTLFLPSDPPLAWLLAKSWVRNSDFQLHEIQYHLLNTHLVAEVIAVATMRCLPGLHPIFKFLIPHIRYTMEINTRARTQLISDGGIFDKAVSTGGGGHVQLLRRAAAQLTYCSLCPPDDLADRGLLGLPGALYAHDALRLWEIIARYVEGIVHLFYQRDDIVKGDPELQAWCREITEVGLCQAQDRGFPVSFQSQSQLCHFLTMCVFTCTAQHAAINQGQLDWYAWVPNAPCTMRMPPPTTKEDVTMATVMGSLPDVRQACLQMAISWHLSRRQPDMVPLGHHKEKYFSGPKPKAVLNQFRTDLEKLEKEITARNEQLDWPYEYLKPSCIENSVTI
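Purified human 12hLO (150 nM final) in 25 mM Hepes, 0.01% Triton X-100, pH 7.0 was preincubated 15 min at room temperature with compound. Then 40 uM arachidonic acid was added, 30 min. Hydroperoxide was read by Fe-XO absorbance ratio 573/405 nm.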
Gal4-VP16 FLuc: Gal4-VP16 reporter inhibition counter-screen; Drosophila S2 Gal4-VP16 UAS-luciferase, luminescence, 20 h; Potency, µM (highest dose often 53.6 µM), for inactives: at the top dose activity, negative = inhibition, usual class: inhibitors; 310,000 compounds, 3.5% hits;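 also: Gal4-VP16 expression switched on by copper sulfate through the metallothionein promoter; nearly all actives have a fitted effect of over 50% in size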
ELG1 repair inh: inhibitors of ELG1-dependent DNA repair in HEK293T cells. Potency, µM (titrated, usually from 46.1 µM), for inactives: top-dose activity change, negative = inhibition, hits mostly inhibitors. HEK293T ELG1-luciferase reporter, luminescence, 16 h; DNA damage induced by 5-fluorouridine. 330,000 compounds, 2.3% hits; also: nearly all actives have a fitted effect of over 55% in size
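DMSO vehicle served as the neutral condition. Each well held 2,000 cells given 5-fluorouridine plus compound; after 16 hr at 37 °C/5% CO2, ONE-Glo was added and luciferase measured 30 min later.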
The depositor's hits bear a star; ? = inconclusive; · = no result given; [ ] = dose if it differs, or a comment. Calls follow the shape of the dose curve; as a rule, active = well fitted curve in the direction sought with a large enough effect; inconclusive = small, poorly fitted or top-dose-only effect, or another doubt; inactive = no such curve, though single readings can be large; an effect the other way counts as inactive or inconclusive. % is scaled to controls: 0 for no effect and ±100 for the full control effect; potency is read from the fitted curve at half-maximal effect.

SMILES	TDP1 cell CPT	TDP1 cell noCPT	RORg inh	12-LOX inh	Gal4-VP16 FLuc	ELG1 repair inh
Cc1ccccc1NC(=O)C(=O)NCC(c1ccc2c(c1)OCO2)N1CCN(C)CC1 (stereo not drawn)	·	·	·	76%	·	·
COc1ccc(CC(=O)NNc2ncnc3c2cnn3-c2ccc(C)cc2)cc1OC	-3%	-20%	6.3µM*	0%	?	-7%
COc1ccc(NC(=O)Nc2ccc3nc(N4CCOCC4)cc(C)c3c2)cc1	·	·	·	-9%	·	·
CN1CC(=O)N(c2cccc(F)c2)Cc2c1ncnc2N1CCC(F)CC1	·	·	·	4%[6.33 µM]	·	·
Cc1cccc(C)c1NC(=O)C(c1ccnc2ccccc12)n1c(=O)c(-c2ccco2)nc2ccccc21 (stereo not drawn)	?	16µM*	·	?	·	·
CCCn1c(CNc2ccc(Br)cc2)nc2ccccc21	23µM*	?	?	7%	?	-15%
COc1cccc(NC(=O)NC[C@H]2O[C@@H](CO)[C@@H](O)[C@H]2N2CCN(c3ccc(F)cc3)CC2)c1	·	·	·	53%	·	·
COc1ccc(C2C(=O)N(C3CCCCCC3)CC(=O)N2Cc2ccccc2)cc1OC (stereo not drawn)	?	?	-4%	11%	0%	-4%
CC(=NNC(=S)Nc1ccccc1)c1ccccn1	0.026µM*	0.12µM*	·	?	·	·
O=[N+]([O-])c1cccc2nc3ccccc3c(NCCCn3ccnc3[N+](=O)[O-])c12	0.15µM*	0.18µM*	·	-7%	·	·
CCCCCCCCCCCCCC[N+](C)(C)C	0.94µM*	0.6µM*	?	2%[22.9 µM]	?	·
N#Cc1ccc(CN2CC[C@@]3(CCCN(C(=O)c4cc(C(F)(F)F)cc(C(F)(F)F)c4)C3)C2)cc1	?	?	2%	-2%[57.4 µM]	13%	·
CN(C)c1ccccc1C(=O)N1CCCC(C(=O)c2ccc3ccccc3c2)C1 (stereo not drawn)	?	23µM*	?	0%	4%	?
CC(=O)Nc1cccc(NC(=O)c2cc(C(C)C)nc3ccccc23)c1	·	·	·	-17%	·	·
Cc1[nH]c2ccccc2c1C(=O)C(=O)N(C)C1CCS(=O)(=O)C1 (stereo not drawn)	·	·	·	22%	·	·
Cc1ccc2nc(-c3ccncc3)cc(C(=O)NCc3cccnc3)c2c1	·	·	·	6%	·	·
CCc1cccc2c(C(CC(=O)NC(C)C(C)C)c3ccc(OC)c(OC)c3)c[nH]c12 (stereo not drawn)	·	·	·	-12%	·	·
CC1(C)CCCC(C)(C#CCN2CCN(c3ccccc3)CC2)O1 (stereo not drawn)	·	·	·	-26%	·	·
CCc1cc(=O)oc2cc(OS(=O)(=O)c3sc(C(=O)OC)c(C)c3C(=O)OC)ccc12	·	·	·	43%	·	·
Cc1cc(C(=O)CSc2nnc(-c3ccco3)o2)c(C)n1Cc1ccco1	21µM*	23µM*	13%	22%	9%	24%
Cn1c(=O)[nH]c(=O)c2c1nc(N1CCN(Cc3ccccc3)CC1)n2CCCc1ccccc1	12µM*	16µM*	-39%	0%	-9%	?
CCOc1nc(Nc2ccc(OC)c(Cl)c2)nc(OCC)n1	18µM*	?	0%	0%[57.4 µM]	-4%	?
CSc1nnc2c3cc(F)ccc3n(Cc3ccccc3)c2n1	4%	-10%	1%	-19%	?	-15%
CN(CC(=O)NC(C)(C)C)C(=O)c1ccc2ccccc2n1	·	·	·	46%	·	·
COc1cccc(/C=N/n2c(C3CCCCC3)n[nH]c2=S)c1OC	?	-22%	3.2µM*	15%	7.1µM*	?
SMILES	TDP1 cell CPT	TDP1 cell noCPT	RORg inh	12-LOX inh	Gal4-VP16 FLuc	ELG1 repair inh
O=C(NCc1cccnc1)/C(=C\c1ccc(-c2ccc(Cl)c(Cl)c2)o1)S(=O)(=O)c1ccccc1	4.6µM*	4.6µM*	8.9µM*	-25%	5.6µM*	7.3µM*
COc1ccc(-c2cnc(C(N)=O)c(=O)[nH]2)cc1	-25%	-5%	·	6.3µM*	·	·
Cc1noc(C)c1CSc1nc2ccccc2c(=O)n1-c1ccc(Cl)cc1	18µM*	15µM*	11µM*	12%	5%	?
Cc1ccccc1CN(C)CC(=O)Nc1c(C)cccc1C(C)C	?	3.3µM*	2%	?	20%	-20%
O=C(c1cccc(F)c1)N1CCC(c2nc(C3CCOCC3)no2)CC1	·	·	·	18%	·	·
COC1CCOC2(CCN(C(=O)Cc3ccccc3F)CC2)C1 (stereo not drawn)	·	·	·	45%	·	·
COc1ccccc1C(=O)NCC(c1cccnc1)N1CCc2ccccc2C1 (stereo not drawn)	23µM*	21µM*	·	-3%	·	·
CC(C1CC1)N(Cc1ccccc1)S(=O)(=O)c1ccccc1Cl (stereo not drawn)	·	·	·	-9%	·	·
O=C(NC(=S)Nc1cccc(C(F)(F)F)c1)c1ccc2nonc2c1	?	?	3.2µM*	35µM*	10µM*	-20%
Cc1cc2ccccn2c1C(C[N+](=O)[O-])c1ccc(N(C)C)cc1 (stereo not drawn)	16µM*	?	?	-16%	?	4%
